Bioassay records (PubChem)
Rows were chosen to be rich in hits. Some 4.7% of all compounds tested hit in one or more screens of this group.
D1 potentiator: Potentiators of Human D1 Dopamine Receptor: qHTS. D(1A) dopamine receptor (Homo sapiens), P21728. potentiation, % at 10 µM. AID 504651, 2011. 0.036% of 360,000 active. HEK293 TREx D1 cells, calcium flux, dopamine EC20 potentiation; in the data active means potentiation above about 30%; further: 0% is about no effect
D1 agonist: Allosteric Agonists of the Human D1 Dopamine Receptor: qHTS. HEK293 T-REx D1 cells, calcium flux, agonist mode. activation, % at 2 µM. 1% of 360,000 active; further: 0% is about no effect
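Tetracycline-induced HEK293 TREx D1 cells, force-coupled to calcium signalling, were dye-loaded with a no-wash calcium kit. Compound was pin-added after a 10 s baseline. Fluorescence was read kinetically at 1 cycle/s for 180 s, with calcium rises flagged as agonism.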
D1 antagonist: Antagonist of Human D 1 Dopamine Receptor: qHTS; D(1A) dopamine receptor (Homo sapiens), P21728; AID 504652, 2011; activity change, negative = inhibition, % at 10 µM; HEK293 TREx D1 cells, calcium flux, dopamine EC80; active compounds read low; 3.2% of 360,000 active; in the data active means activity change below about -30%; further: on the % scale 0 is the no-effect control and ±100 the full control effect
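Cells carrying a force-coupled, tetracycline-inducible human D1 receptor report calcium flux. Each well gets a 10 s baseline, compound with 180 s monitoring, then an EC80 dopamine stimulus with a second 180 s kinetic read.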
TRHR enhancer: qHTS for Small Molecule Agonists and Allosteric Enhancers of Human TRH Receptor: Primary Screen for Enhancers; Thyrotropin-releasing hormone receptor (Homo sapiens), P34981; TRHR cells, fluo-8 calcium fluorescence, EC20 TRH enhancement; enhancement, % at 2 µM; 0.66% of 360,000 active; AID 493056, 2011; in the data active means enhancement above about 30%; further: 0% is about no effect
Target sequence (P34981 whole entry, looked up): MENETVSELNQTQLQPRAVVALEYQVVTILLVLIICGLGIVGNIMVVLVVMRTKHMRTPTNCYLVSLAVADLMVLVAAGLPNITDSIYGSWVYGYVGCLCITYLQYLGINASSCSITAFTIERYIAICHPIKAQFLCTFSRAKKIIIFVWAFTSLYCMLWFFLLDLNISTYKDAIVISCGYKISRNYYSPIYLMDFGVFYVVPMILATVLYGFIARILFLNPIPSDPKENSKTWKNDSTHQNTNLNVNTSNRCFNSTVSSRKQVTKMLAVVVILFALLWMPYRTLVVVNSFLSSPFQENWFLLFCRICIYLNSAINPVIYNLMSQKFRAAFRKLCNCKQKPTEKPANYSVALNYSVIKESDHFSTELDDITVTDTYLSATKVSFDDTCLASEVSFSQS
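TRHR-expressing cells loaded with fluo-8 calcium dye were read kinetically (ex 480/em 530) during compound addition, then stimulated with an EC20 of TRH (10 nM final). Enhancement of the Gq-mediated intracellular calcium response was scored.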
TRHR agonist: qHTS for Small Molecule Agonists and Allosteric Enhancers of Human TRH Receptor: Primary Screen for Agonists | TRHR cells, calcium flux fluo-8, FDSS agonist mode | activation, % at 2 µM | 0.18% of 360,000 active; further: 0% is about no effect
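Fluo-8-loaded TRHR cells; 10 s baseline, compound added, kinetic Ca2+ fluorescence read 1/s, agonist mode.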
* hit, by the source's call; · = no result given. Unless noted, no stated cut-off is given here; in the data, active means activation above about 30%; inactive means the rest.

SMILES	D1 potentiator	D1 agonist	D1 antagonist	TRHR enhancer	TRHR agonist
Oc1sc(C=Nc2ccc(F)cc2)c2ccccc12	-7	132*	-25	-2	-1
CCN(Cc1ccccc1)S(=O)(=O)c1ccc2c(c1)NC(=O)CS2	-6	8	-36*	-4	0
CCOC(=O)N1CCN(CCC(=O)c2ccc(Cl)cc2)CC1	0	3	-8	-2	0
Cc1ccc(OCC(=O)Nc2ccc(OCc3cc(=O)n4ccsc4n3)cc2)cc1	1	144*	3	-4	-1
Cc1ccc(-c2ccc(/C=C(\C#N)C(=O)Nc3cc(C)nn3-c3ccccc3)o2)cc1	-8	61*	-25	-2	17
CCc1ccc2c(c1)C(c1ccc([N+](=O)[O-])cc1)=NNC(c1ccc(F)cc1)=N2	-6	1	-40*	-2	0
Brc1[nH]nc2ccccc12	-5	2	-33*	-4	0
c1ccc(Nc2nc3ccccc3o2)cc1	-2	-1	3	3	1
COc1ccc(NC(=O)c2nnn(Cc3ccc(Br)cc3F)c2N)c(OC)c1	11	34*	25	4	12
O=S(=O)(c1ccc(-c2csc(=Nc3ccc(OC(F)(F)Cl)cc3)n2CCCO)cc1)N1CCCC1	2	-1	2	-1	-1
O=C(CN1C(=O)COc2ccc(S(=O)(=O)Nc3ccccc3)cc21)NCc1ccccc1Cl	0	5	5	-18	1
C=CCN(CC(=O)NC1CCS(=O)(=O)C1)S(=O)(=O)c1ccccc1C(F)(F)F (stereo not given)	-7	3	1	31*	2
CCOc1cc(/C=N/NC(=O)c2ccncc2)ccc1OC(=O)c1ccccc1	-10	4	-40*	-6	0
CC(C)c1cnc2c(c1SCc1ccc([N+](=O)[O-])cc1)c(=O)n(C)c(=O)n2C	0	1	5	0	-1
CC(=O)Nc1ccc(S(=O)(=O)Nc2cccn(Cc3ccc(C)cc3)c2=O)cc1	2	5	-24	33*	1
COc1ccc(Br)cc1CNC(=O)c1cc(=O)[nH]c2ccc(S(=O)(=O)N3CCCCC3C)cc12 (stereo not given)	2	-2	-8	4	1
Cc1cc(C)cc(OCC(=O)Nc2nonc2-c2ccc(Br)cc2)c1	-1	-1	-14	5	-1
COc1ccc(/C=C2\SC(=O)N(CCCC(=O)Nc3ccc(C(=O)O)cc3)C2=O)cc1OC	0	0	4	8	-1
COc1cccc(CSc2nc3n(n2)C(CC(C)C)C(C(=O)Nc2ccccc2OC)=C(C)N3)c1 (stereo not given)	0	3	20	0	0
Cc1cc2n(n1)CCC(=O)N2Cc1ccc(C(=O)Nc2cc(Cl)ccc2C)cc1	2	-2	-1	0	0
Cc1sc2nc(C)n(/N=C/c3ccccc3O)c(=O)c2c1C	0	1	17	-1	0
COc1cc2oc(=O)c(CC(=O)NCCc3ccccc3F)c(C)c2cc1OC	4	-2	-7	-3	0
CCCCc1ccc(NC(=S)NCc2cccs2)cc1	0	8	-32*	-3	0
OCCOCCNc1ncnc2c1cnn2-c1ccc(Cl)cc1	2	2	8	-4	0
Cc1cc(NC(=O)Nc2ccc(OCc3ccccc3)cc2)n(C)n1	-9	3	-3	-3	-1
SMILES	D1 potentiator	D1 agonist	D1 antagonist	TRHR enhancer	TRHR agonist
COc1ccc(-c2onc(C)c2C)cc1S(=O)(=O)N1CCN(c2cc(C)ccc2C)CC1	-3	1	-1	3	0
Cc1nc2ccccc2n1C1CCN(CC(=O)Nc2ccccc2Br)CC1	-5	52*	-14	-3	11
CC(=O)c1ccc(N2CCN(c3ccc(S(=O)(=O)NCCN(C)C)cc3[N+](=O)[O-])CC2)cc1	-2	17	-15	1	3
Cn1c(=O)c2sccc2n2c(CCCC(=O)Nc3ccc(Oc4ccc(Cl)cc4)cc3)nnc12	-6	3	2	0	0
O=C(CCN1C(=O)/C(=C/c2cccs2)SC1=S)Nc1ccccn1	-8	45*	-13	0	7
O=C(N/N=C/c1ccc([N+](=O)[O-])cc1)c1ccc(NS(=O)(=O)c2cccs2)cc1	-4	1	-11	-1	5
c1ccc(CCNc2ncnc3c2cnn3-c2ccccc2)cc1	-9	-2	21	-1	0
C=CCN(CC=C)C(=O)c1ccc(OC2CCN(S(=O)(=O)N(C)C)CC2)cc1	-3	10	-27	7	-1
Cc1ccc(Cl)cc1NC(=O)C1C2CCC(O2)C1C(=O)O (stereo not given)	-1	-1	-35*	-2	0
COc1ccc(C(NC(=O)C2CCCCC2)c2c(O)ccc3ccccc23)cc1 (stereo not given)	-9	0	-46*	-1	0
COc1cc2[nH]cc(C(=O)NCCc3ccccc3)c(=O)c2cc1OC	-8	0	-32*	3	-1
O=C(/C=C/c1cccs1)N1CCc2ccccc21	-8	1	-36*	1	-1
Cc1ccc(NC(=O)N(Cc2ccco2)Cc2cc3cc(C)cc(C)c3nc2Cl)cc1	-5	5	-4	16	-1
CCN(Cc1ccccc1)C(=O)c1ccc(C(=O)N(CC)Cc2ccccc2)cc1	1	4	-62*	-5	0
CCN(CC)c1ccc2nc3c(=O)n(C)c(=O)n(C)c3nc2c1	3	144*	-18	4	68*
Cc1ccccc1Cn1c(CN2CCC(C(=O)NCCN(C)C)CC2)cc2ccccc21	-3	45*	-8	3	4
Cc1c2ccccc2nc2c(F)c(N(C)C)c(F)c(F)c12	-4	62*	-5	4	40*
Cc1ccc(NCc2cccn2-c2nnc(N3CCC(C(=O)NCCc4ccc(Cl)cc4)CC3)s2)cc1	2	0	-2	1	0
O=C(NCCS(=O)(=O)N1CCN(c2ccccc2F)CC1)c1ccc(F)c(F)c1	-12	0	-33*	-3	0
COc1cc(OC)c(Nc2nc3ccccc3nc2-n2nc(C)cc2C)cc1Cl	-4	5	3	1	2
